Screening data: PubChem, several laboratories
NOD2-RIPK2 inh = inhibitors of human NOD2-RIPK2 interaction; O43353; CHO BLA complementation NOD2-RIPK2, CCF4 ratio; inhibition, % at 4.98 µM; 0.38% of 360,000 active; AID 624267; in the data active = inhibition above about 21%;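 also: 0% = vehicle only and 100% = reference blocker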
HSF1 inh = HSF1 inhibition. activity change, negative = inhibition, % at 7.5 µM (by protocol). AID 2098. 0.77% of 300,000 active. NIH3T3-HGL HSE-luciferase, MG132-induced, luminescence 8 h; active compounds read low;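 active = more than half of replicate wells show activity change below -50%, luminescence cut by over half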;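 also: luciferase reports HSF-1 transcriptional activity via heat shock element; 0% = median of DMSO wells and -100% = zero luminescence signal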
HSF1 activator = increases HSF-1 driven luciferase reporter signal; NIH3T3-HGL HSF-1 luciferase reporter, MG132, 8 h; 100% = twice DMSO control signal; activation, % at 9 µM; 1.7% of 300,000 active; AID 504408;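 active = mean replicate activation of at least 50% with a set share of replicates each reaching 50%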;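 also: 0% = median of the neutral control wells and 100% = twice that signal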
TLR4-MyD88 BLA = TLR4-MyD88 interaction inhibition in cells. HeLa CL3-4 TLR4/MyD88 BLA complementation, FRET ratio. O00206+Q99836. 0.18% of 200,000 active. inhibition, % at 8.4 µM; in the data active = inhibition above about 25%;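 also: 0% = vehicle and 100% = reference inhibitor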
TLR9-MyD88 inh = inhibitors of human TLR9-MyD88 binding; Q9NR96+Q99836; CHO BLA complementation TLR9-MyD88, CCF4 FRET ratio; inhibition, % at 4.98 µM; 0.21% of 340,000 active;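 active = inhibition above the mean over all tested compounds plus 3 SD, cut at about 21% in these data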;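 also: 0% = DMSO only wells and 100% = clavulanate BLA inhibitor control wells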
Starred values were filed as active, the others as inactive; nt = not tested or not shown. The list is not random: actives were taken first. Their share in the collection is about 2.4%.

SMILES	NOD2-RIPK2 inh	HSF1 inh	HSF1 activator	TLR4-MyD88 BLA	TLR9-MyD88 inh
CCOC(=O)N1CCN(S(=O)(=O)N2CCCC(C(=O)NCc3cc(Br)ccc3OC)C2)CC1 (centres undefined)	-1.1	nt	nt	nt	7.7
COc1cccc(C2CC(c3cccs3)=NN2C(=O)c2ccco2)c1O (centres undefined)	-0.8	72.7	62.8*	nt	-0.5
COc1cc(/C=C(\C#N)c2ccccn2)ccc1OCc1ccc(Cl)cc1	4.0	18.1	67.5*	3.0	-5.1
CN(Cc1ccccc1F)C(=O)CN1C(=O)NC2(CCc3ccccc32)C1=O (centres undefined)	1.8	nt	nt	nt	-5.7
Cc1cc(C)c(S(=O)(=O)c2ccccc2C(=O)O)c(C)c1	-12.7	6.1	53.5*	4.1	1.1
CCOC(=O)C(=O)/C(C#N)=C/Nc1ccccc1	-2.6	12.7	51.9*	13.5	-8.7
N=C1S/C(=C\c2ccc(-c3cccc(Cl)c3)o2)C(=O)N1c1nccs1	-10.8	211.2	222.6*	-5.0	-7.3
COc1ccc(-c2sc3ccccc3c2-c2ccc(OCCN3CCCCC3)cc2)cc1	-8.0	nt	nt	nt	-2.3
Cc1cc(OCc2cc(C(=O)NC(C)c3c(C)nn(C)c3C)no2)cc(C)c1Cl (centres undefined)	7.9	35.9	53.9*	nt	1.1
COCC(=O)N1C[C@H]2CON(C)[C@H]2C[C@H]1c1cccc(-c2ccc(C#N)cc2)c1	-6.6	nt	nt	nt	-13.4
Cc1ccccc1OCCN1C(=O)c2ccccc2C1=O	-6.2	16.9	20.4	-11.8	-3.4
Oc1ccccc1N1CCN(c2ncnc3scc(-c4ccccc4)c23)CC1	6.5	-8.3	-7.4	nt	-5.3
COc1ccccc1C(=O)NCCC(=O)Nc1nc2ccccc2[nH]1	-7.8	-7.2	-15.1	nt	-2.5
Cc1ccc(S(=O)(=O)N2CCCCC2)cc1NC(=O)COC(=O)c1ccc2c(c1)OCO2	-3.2	2.3	-6.2	13.3	-5.9
O=C(c1cc(Cl)ccc1Cl)N1CCOCC1	-17.4	-71.9*	-77.6	-11.3	4.9
COc1ccccc1OCCCOc1ccc([N+](=O)[O-])cc1Cl	-4.3	56.8	64.6*	-0.8	5.4
CC(C)CC(=O)Nc1ccc2c(c1)oc1ccccc12	-2.0	32.3	61.7*	6.8	-2.5
CC(C)c1nnc(NC(=O)CCc2ccccc2)s1	-3.2	-3.9	-7.0	nt	-8.4
Cc1ccc2nc(SCC(=O)NCc3ccc(F)cc3)[nH]c2c1	-4.5	19.9	64.7*	nt	-4.9
O=C(NCC1CCCO1)/C(=C/c1ccccc1F)NC(=O)c1ccccc1 (centres undefined)	4.5	-3.9	-9.9	nt	6.0
Cc1cccc(NS(=O)(=O)c2ccc(OCC(=O)N3CCCC3)cc2)c1	-0.8	-5.4	-18.8	nt	-0.6
Cc1ccc(NC(=O)c2snc3ccc(Cl)cc23)cc1C	-4.6	24.8	56.0*	7.7	-4.7
O=C(Nc1ccc(Cl)c(Cl)c1)c1ccc(Cn2cc(Cl)cn2)cc1	-1.4	40.0	72.2*	-6.4	-2.4
O=C(Nc1ccc(F)cc1)N1CCOCC1	-5.5	-53.5*	-64.1	-5.0	1.4
CS(=O)(=O)Nc1cccc(C2=NN(C(=O)CCCC(=O)O)C(c3cccs3)C2)c1 (centres undefined)	0.5	18.3	63.5*	nt	0.7
SMILES	NOD2-RIPK2 inh	HSF1 inh	HSF1 activator	TLR4-MyD88 BLA	TLR9-MyD88 inh
Cc1cc2sc(NC(=O)c3ccco3)nc2cc1Cl	1.0	37.2	66.1*	nt	1.8
CSc1nnc2sc3cc(C)ccc3n12	-5.2	nt	nt	nt	1.4
O=C(C=CC(=O)OC1CCCCC1)OC1CCCCC1	-8.9	nt	nt	nt	6.3
CC(=O)Cn1c(=O)oc2ccccc21	-3.2	-10.3	7.9	nt	0.2
COc1ccc2[nH]c3c(N4CCc5ccccc5C4)ncnc3c2c1	5.9	71.4	64.5*	nt	7.2
CC(=O)Nc1ccc(/C=N/Nc2nc3ccccc3s2)cc1	-10.8	47.1	67.6*	nt	1.7
CC1Cc2cc(/C(O)=C3/C(=O)C(=O)N(CC4CCCO4)C3c3ccco3)ccc2O1 (centres undefined)	3.1	-55.6*	-66.9	1.9	2.7
CC12CCC(=O)N1C(C(=O)Nc1cccc3ccccc13)CS2 (centres undefined)	1.8	40.2	70.0*	nt	-6.2
COc1nc(-c2ccccc2)ccc1-c1noc(-c2cccs2)n1	0.0	19.0	49.3	-13.9	7.1
